PfHsp40 rescue = rescue of PfHsp40-mediated yeast toxicity; S. cerevisiae expressing PfHsp40, growth rescue, ATP luminescence; AID 504582; growth rescue, % at 12.5 µM; actives 0.68% (n = 340,000); in the data active = growth rescue above about 28%, passing the limit was not always enough;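 note: yeast W303a lacking pdr1 and pdr3 grown in galactose medium; growth measured after three days at 30 °C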
DUSP3 inh = inhibitors of human VHR1 phosphatase (DUSP3); P51452; inhibition, % at 13.3 µM; actives 0.52% (n = 290,000); recombinant VHR phosphatase, pNPP absorbance; in the data active = inhibition above about 50%
Y pestis TopoI = Y. pestis Topo-I inhibition via cleavage products; AID 504884; actives 0.064% (n = 360,000); Y. pestis Topo-I cleavage product accumulation, plate reader; activity, % at 10 µM; in the data active = activity above about 50%, passing the limit was not always enough
BH1578 lux ind = induces V. cholerae light production without autoinducers. V. cholerae BH1578 lux reporter, luminescence, 6 h. activation, % at 18.7 µM. actives 0.16% (n = 350,000). AID 588436; in the data active = activation mostly above about 9.7%, no sharp cut-off
TcdB inh = TcdB glycohydrolase inhibition | TcdB glycohydrolase enzymatic assay, plate reader | P18177 | inhibition, % at 9.99 µM | actives 0.24% (n = 350,000); in the data active = inhibition above about 10%
Target sequence (P18177 whole entry, looked up): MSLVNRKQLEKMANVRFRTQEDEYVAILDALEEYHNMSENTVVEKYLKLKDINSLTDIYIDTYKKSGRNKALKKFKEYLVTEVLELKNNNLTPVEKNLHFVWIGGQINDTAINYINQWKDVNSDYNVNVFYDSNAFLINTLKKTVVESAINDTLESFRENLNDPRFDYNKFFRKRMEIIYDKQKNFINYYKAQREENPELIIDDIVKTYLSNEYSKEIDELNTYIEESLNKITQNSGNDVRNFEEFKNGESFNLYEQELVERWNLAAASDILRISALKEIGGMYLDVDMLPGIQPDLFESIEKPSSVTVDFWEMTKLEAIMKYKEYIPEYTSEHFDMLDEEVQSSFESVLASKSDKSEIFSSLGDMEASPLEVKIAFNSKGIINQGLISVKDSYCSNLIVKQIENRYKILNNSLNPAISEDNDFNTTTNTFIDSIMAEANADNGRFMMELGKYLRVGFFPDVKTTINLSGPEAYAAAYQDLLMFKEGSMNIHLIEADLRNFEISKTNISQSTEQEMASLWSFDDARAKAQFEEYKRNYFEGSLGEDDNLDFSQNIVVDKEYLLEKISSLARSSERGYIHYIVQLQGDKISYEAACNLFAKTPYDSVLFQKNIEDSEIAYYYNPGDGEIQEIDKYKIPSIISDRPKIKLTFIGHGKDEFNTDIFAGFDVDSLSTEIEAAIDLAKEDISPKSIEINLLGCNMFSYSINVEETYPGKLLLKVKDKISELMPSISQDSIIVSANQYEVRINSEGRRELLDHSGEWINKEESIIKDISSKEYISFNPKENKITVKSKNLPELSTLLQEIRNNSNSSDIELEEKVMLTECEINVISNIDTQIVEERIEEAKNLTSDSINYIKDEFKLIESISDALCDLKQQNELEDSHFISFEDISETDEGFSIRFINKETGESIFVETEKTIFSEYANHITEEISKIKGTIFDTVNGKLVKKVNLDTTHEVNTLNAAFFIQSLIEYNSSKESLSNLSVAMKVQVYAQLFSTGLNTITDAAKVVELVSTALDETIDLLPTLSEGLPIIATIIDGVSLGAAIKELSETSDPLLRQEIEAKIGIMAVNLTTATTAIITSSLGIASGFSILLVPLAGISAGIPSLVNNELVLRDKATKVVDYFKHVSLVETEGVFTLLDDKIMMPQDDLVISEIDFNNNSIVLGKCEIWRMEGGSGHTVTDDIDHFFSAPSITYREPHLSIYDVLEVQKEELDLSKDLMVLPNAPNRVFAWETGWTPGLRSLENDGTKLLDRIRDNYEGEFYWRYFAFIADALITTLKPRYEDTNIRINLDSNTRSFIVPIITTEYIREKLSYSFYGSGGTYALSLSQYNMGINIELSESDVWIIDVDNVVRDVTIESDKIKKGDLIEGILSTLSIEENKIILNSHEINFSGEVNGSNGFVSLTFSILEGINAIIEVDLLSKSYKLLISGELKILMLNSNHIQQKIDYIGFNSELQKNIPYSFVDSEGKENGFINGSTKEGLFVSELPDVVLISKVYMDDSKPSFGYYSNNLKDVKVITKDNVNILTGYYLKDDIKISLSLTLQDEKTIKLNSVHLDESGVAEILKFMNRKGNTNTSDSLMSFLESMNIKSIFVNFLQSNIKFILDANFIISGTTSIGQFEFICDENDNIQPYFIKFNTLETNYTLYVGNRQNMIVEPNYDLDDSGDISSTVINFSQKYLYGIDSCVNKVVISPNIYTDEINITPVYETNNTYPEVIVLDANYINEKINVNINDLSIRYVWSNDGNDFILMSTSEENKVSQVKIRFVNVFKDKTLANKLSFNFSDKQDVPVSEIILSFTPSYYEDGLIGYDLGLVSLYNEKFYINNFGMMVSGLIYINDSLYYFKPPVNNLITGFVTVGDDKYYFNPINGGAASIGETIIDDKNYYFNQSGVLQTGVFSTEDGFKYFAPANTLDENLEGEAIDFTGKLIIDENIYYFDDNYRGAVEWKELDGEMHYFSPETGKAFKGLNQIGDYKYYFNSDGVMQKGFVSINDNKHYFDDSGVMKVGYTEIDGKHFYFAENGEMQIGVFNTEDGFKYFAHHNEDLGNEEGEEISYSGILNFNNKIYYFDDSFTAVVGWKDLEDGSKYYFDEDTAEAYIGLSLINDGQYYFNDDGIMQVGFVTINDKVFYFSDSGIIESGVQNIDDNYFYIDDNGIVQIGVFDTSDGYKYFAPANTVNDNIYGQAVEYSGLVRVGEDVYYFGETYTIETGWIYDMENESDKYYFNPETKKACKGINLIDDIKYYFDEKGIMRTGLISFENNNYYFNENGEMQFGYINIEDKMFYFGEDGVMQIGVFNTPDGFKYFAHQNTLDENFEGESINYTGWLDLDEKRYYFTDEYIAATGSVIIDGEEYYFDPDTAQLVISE
BioA inh = blocks M. tuberculosis BioA enzyme activity; purified M. tuberculosis BioA enzyme, plate reader; inhibition, % at 9.99 µM; actives 0.096% (n = 360,000); in the data active = inhibition above about 40%
Starred values were filed as active, the others as inactive; i = inactive; . = no result given. Rows were chosen to be rich in hits. Some 1.2% of all compounds tested hit in one or more screens of this group.

SMILES | PfHsp40 rescue | DUSP3 inh | Y pestis TopoI | BH1578 lux ind | TcdB inh | BioA inh
Oc1ccc(-c2nc3ccccc3s2)c(O)c1 | 244* | -10 | -11 | -3 | 1 | .
Cc1cccc(C(C#N)c2nc3ccccc3nc2C(F)(F)F)c1 (stereo not drawn) | 1 | . | 25 | i | . | 4
O=C(c1cn(-c2ccccc2)nc1-c1ccncc1)n1nnc2ccccc21 | -1 | . | 5 | 2 | 100* | 1
COc1ccc(C(=O)NC(=S)NNC(=O)[C@H]2C[C@@H]2c2ccccc2)cc1OC | 66* | 27 | -1 | -1 | 2 | .
CCCn1nnnc1NCc1cc(Br)ccc1OC | 0 | -31 | -9 | 0 | 2 | 2
C[C@H](NC(=O)N(C)C[C@H]1OCc2ccccc2-c2c(n(C)c3ccccc23)C(=O)N([C@H](C)CO)C[C@H]1C)c1ccccc1 | . | . | . | . | 0 | .
CC(=O)Oc1ccccc1C(=O)C=Cc1cccc([N+](=O)[O-])c1 | 128* | . | 3 | 0 | 3 | 2
NC(=O)C1CCN(C2CC(=O)N(c3ccc(F)c(Cl)c3)C2=O)CC1 (stereo not drawn) | 204* | 17 | 5 | i | . | -1
C[C@H](CO)N1C[C@H](C)[C@@H](CN(C)S(=O)(=O)c2ccccc2)Oc2c(NC(=O)CCCCCC(=O)Nc3ccccc3N)cccc2C1=O | . | . | . | . | 0 | .
COc1cccc(-c2noc(Cn3nc(C(=O)O)c4ccccc4c3=O)n2)c1 | 0 | 1 | 54* | 0 | 1 | -1
Cc1c(NC(=O)c2ccc(S(=O)(=O)N(C)C)cc2)cccc1-n1cnnn1 | 1 | . | 4 | -3 | -1 | -1
NC(=O)COC(=O)Cc1coc2cc3c(cc12)CCC3 | -1 | 30 | -2 | 0 | 1 | .
COc1ccc(-c2sc3cc4c(cc3c2C#CCO)OCO4)cc1 | -1 | . | -2 | i | . | 0
O=C(c1ccccc1)N1CCN(C(=O)c2ccccc2)CC1 | 0 | -22 | 0 | 4 | . | -3
CN1CCN(C(=O)C[C@@H]2CC[C@H]3[C@@H](COC[C@@H](O)CN3C(=O)Nc3cc(Cl)cc(Cl)c3)O2)CC1 | . | . | . | . | -1 | 0
CCOc1ccc(CC(=O)Nc2nccs2)cc1 | 0 | 22 | 10 | -1 | 1 | .
Cc1ccc(S(=O)(=O)NCCCC(=O)O)cc1 | -1 | 33 | -14 | 0 | 0 | .
Nc1nc(CN2CCN(c3ccccc3F)CC2)nc(Nc2ccccc2)n1 | 0 | 25 | 10 | i | . | -5
CCCc1ccc(C(C)NC(=S)NC2CCCCC2)cc1 (stereo not drawn) | 159* | 14 | 21 | 8 | 1 | 1
COc1ccc(C2=C(N)c3ccccc3C2=O)cc1 | 1 | -1 | -3 | 0 | . | -1
CCCn1c(SCC(=O)NC(C)(C)C)nnc1-c1ccco1 | 0 | 53* | -11 | 0 | 1 | -1
COc1ccc(CNC(=O)c2cc3cccc(OC)c3oc2=N)cc1 | 0 | 54* | -4 | -4 | 0 | -3
O=C(Nc1nnc(-c2ccc(F)cc2)o1)c1ccc(S(=O)(=O)N2CCOCC2)cc1 | -1 | -14 | 6 | 25* | . | -2
CC(=O)N/C(=C\c1ccccc1)C(=O)Nc1ccc(O)cc1 | -1 | 13 | -4 | 1 | 13* | .
O=Cc1cn(-c2ccccc2)nc1-c1cc2cc(O)ccc2oc1=O | 0 | 15 | 1 | i | . | .
SMILES | PfHsp40 rescue | DUSP3 inh | Y pestis TopoI | BH1578 lux ind | TcdB inh | BioA inh
N=c1c2c(-c3ccccc3)c(-c3ccccc3)n(Cc3ccco3)c2ncn1CCCn1ccnc1 | 235* | -4 | 10 | 0 | 0 | 14
CCN(CC)Cc1c[nH]c2c(C(=O)OC)cccc12 | 1 | 25 | 1 | 17* | 1 | -3
COc1ccc(-c2csc(C(C)(O)c3ccc(F)c(F)c3)n2)cc1OC (stereo not drawn) | . | . | 1 | 0 | 0 | 2
COc1ccc(CCN2C(=O)C=CC2=O)cc1OC | 138* | . | 21 | i | -2 | .
CCC(C)(C)NC(=O)C(Sc1ccccc1)c1ccccc1 (stereo not drawn) | 0 | 22 | 5 | i | 1 | .
O=C(NCc1ccco1)c1ccc(Cl)c(S(=O)(=O)N2CCc3ccccc32)c1 | 1 | 56* | 25 | 0 | 1 | .
Cc1cccc(NC(=O)CSc2n[nH]c(-c3ccncc3)n2)c1 | -1 | 47 | 0 | 0 | -1 | -2
C[C@@H](NC(=O)C[C@H]1CC[C@@H]2[C@H](COc3ccc(NC(=O)C4CCOCC4)cc3C(=O)N2C)O1)c1ccccc1 | . | . | . | . | -1 | -1
Cn1cc(S(=O)(=O)CC(=O)N2CCCc3ccccc32)c2ccccc21 | 1 | 46 | 1 | -1 | 11* | 0
CC(C)C#Cc1cnc2c(c1)C(=O)N([C@H](C)CO)C[C@H](C)[C@@H](CN(C)C(=O)Nc1ccccc1F)O2 | . | . | . | . | -1 | 2
CCCCn1c(CN2CCN(C(=O)c3ccco3)CC2)nc2c1c(=O)n(C)c(=O)n2C | 0 | 5 | -2 | i | 10* | 1
Cc1cc(C)cc(N2C(=O)NC(=O)/C(=C\c3cccn3-c3ccccc3)C2=O)c1 | -2 | 2 | 53* | 0 | . | .
COc1ccc(C(=O)NN=C2CCCC2)cc1OC | 0 | 14 | -2 | i | -6 | 0
CNC(=O)C[C@@H]1CC[C@H]2[C@H](COc3ccc(NS(=O)(=O)c4ccccc4C)cc3C(=O)N2C)O1 | . | . | . | . | 11* | 1
O=C(COc1ccc(Cl)cc1)NCc1nnc2c3ccccc3c(-c3ccccc3)nn12 | 0 | 51* | 26 | -1 | . | .
CC(C)OC(=O)C(C)(C)Oc1ccc(C(=O)c2ccc(Cl)cc2)cc1 | 3 | 16 | 53* | i | 3 | -1
O=C(NCc1ccncc1)[C@@H]1CCCN1C(=O)[C@H]1CCCN1C(=O)c1cccs1 | . | . | . | . | 1 | .
Cc1sc2ncn(CC(=O)NCCCN3CCC(C)CC3)c(=O)c2c1S(=O)(=O)N1CCC(C)CC1 | -1 | 60* | -5 | i | -7 | .
Cc1occc1C(=O)N1CCN(c2ccc(Cl)cc2)CC1 | -1 | -10 | 10 | 0 | 1 | 1
C=CCn1c(COc2ccccc2)nnc1SCC(=O)N/N=C/c1cc(Cl)ccc1O | 44* | 7 | 14 | -1 | . | 0
COCCN1C(=O)C(=O)/C(=C(/O)c2ccc(OC(C)C)cc2)C1c1cccnc1 (stereo not drawn) | -1 | -13 | 6 | -1 | . | -1
C[C@@H]1C[C@@H]([C@H](O)CC2CC(=O)NC(=O)C2)C(=O)[C@@H](C)C1 | 40* | . | -2 | 0 | 0 | 1
CN(CCN1CCOCC1)C(=O)CC1C(=O)NCCN1Cc1ccccc1C(F)(F)F (stereo not drawn) | -2 | 36 | -5 | 0 | 19* | -4
COc1ccc(C(=O)NC(=S)NNC(=O)c2c(-c3ccccc3)noc2C)cc1OC | 31* | 16 | 0 | 1 | 2 | 4
CCc1nn(CCCC(=O)N2CCN(c3ccc(OC)cc3)CC2)c(=O)c2cc3occc3n12 | -1 | 57* | 5 | 1 | 2 | .
CC(C)=CCc1c(O)ccc(C(=O)Cc2ccccc2)c1O | 611* | -3 | -12 | -1 | . | 3
Cc1ccc(C)c(S(=O)(=O)Nc2ccc(O)cc2)c1 | -1 | 29 | -9 | i | . | .
C[C@@H]1CCCCO[C@H](CN(C)S(C)(=O)=O)[C@@H](C)CN([C@H](C)CO)C(=O)c2cc(NC(=O)Nc3ccc(C(F)(F)F)cc3)ccc2O1 | . | . | . | . | -1 | 4

High-throughput results: PubChem BioAssay, several laboratories
